Cruzain inh Det – blocks cruzain activity in presence of Triton detergent. purified cruzain, Z-FR-AMC fluorescence, 0.01% Triton. 0.43% of 200,000 active. Potency, µM, usual class: inhibitors. P25779; further: nearly all actives have a fitted effect of over 40% in size
Target sequence (P25779 123-467 limits assumed): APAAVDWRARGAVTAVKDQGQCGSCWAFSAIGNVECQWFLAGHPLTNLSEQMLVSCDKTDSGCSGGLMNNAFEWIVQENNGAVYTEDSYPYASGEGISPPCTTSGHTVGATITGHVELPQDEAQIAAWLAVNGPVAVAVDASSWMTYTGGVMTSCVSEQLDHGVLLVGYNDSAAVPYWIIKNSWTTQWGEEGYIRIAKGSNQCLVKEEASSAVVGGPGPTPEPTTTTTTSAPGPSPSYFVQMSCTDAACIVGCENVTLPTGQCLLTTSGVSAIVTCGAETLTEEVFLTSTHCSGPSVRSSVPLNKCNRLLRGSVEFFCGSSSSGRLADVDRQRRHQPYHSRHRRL
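15 min RT preincubation of 1.5 nM cruzain with compound, then 2 uM Z-FR-AMC added; kinetic AMC fluorescence, 60 s delta. Triton X-100 0.01%, pH 5.5.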
Cruzain noTriton – cruzain (T. cruzi) inhibition without detergent | purified cruzain, Z-FR-AMC fluorescence, no detergent | 2.3% of 200,000 active | AID 1476 | Potency, µM, usual class: inhibitors | P25779; further: nearly all actives have a fitted effect of over 40% in size
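Detergent-free condition (0.00005% Triton X-100) in acetate buffer pH 5.5 with DTT. 1.5 nM enzyme and compound were pre-mixed 15 min, then 2 uM Z-FR-AMC substrate added; reaction progress from fluorescence change between first and third reads (60 s).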
Each line names hits and unclear results; the compound was inactive in the other large screens; ! = a repeat was not active. The list is not random: actives were taken first. Their share in the collection is about 2.6%. The call rests on the fitted dose curve; in most records, active means well fitted curve in the direction sought with a large enough effect; inconclusive means small, poorly fitted or top-dose-only effect, or another doubt; inactive means no such curve, though single readings can be large; an effect the other way counts as inactive or inconclusive.

Cc1c(CC(=O)N2CCCCC2)c(=O)oc2c(C)c3occ(C(C)(C)C)c3cc12	none
CCCn1c(-c2ccc(F)cc2)nc2c(NCCCN(C)C)nc(C)nc21	none
O=C(CN1C(=O)C2C3CCC(C3)C2C1=O)OCC(=O)c1cccc([N+](=O)[O-])c1 (stereo not drawn)	none
COc1cccc(CNC(=O)c2ccc3oc(=O)n(Cc4ccccc4)c3c2)c1	none
Cc1nn(C)c(C)c1/C=C1/SC(=S)NC1=O	none
Cc1nnc(N2C(=O)c3oc4ccccc4c(=O)c3C2c2cccc(OCCC(C)C)c2)s1 (stereo not drawn)	none
C[C@H](N)c1nnc(SCC(=O)N(C)C)o1	none
O=C(Nc1ccccc1)c1cc2ccccc2o1	none
C=CCn1c2ccccc2c2nnc(SC(CC)C(=O)Nc3sc4c(c3C#N)CCCC4)nc21 (stereo not drawn)	Cruzain noTriton 25µM
Cc1ccc(S(=O)(=O)N(CC(=O)Nc2cccc([N+](=O)[O-])c2)C2CCCCC2)cc1	none
Cc1ccsc1CCN1C(=O)N(c2ccccc2)C(=O)C1CC(=O)Nc1ccc(F)cc1 (stereo not drawn)	none
CCc1cc2c(nc1CC)CCN(CC/C(C)=N/O[C@@H](C)c1cc(-c3c(C)cc(C)cc3C)no1)C2	none
Cc1ccc2c(CC(=O)Nc3nnc(C(C)C)s3)coc2c1C	none
N/N=c1\sc2ccccc2n1-c1ccccc1	Cruzain noTriton 16µM
CCn1c(O)c(/C=C2\C=NN=C2c2ccc(C)cc2)sc1=S	Cruzain noTriton 12.6µM
COc1ccc(/C=C/c2nnc(NC(=O)COc3cccc(C)c3)s2)cc1	Cruzain noTriton 13µM
CCOC(=O)C(NC(=O)CCC(=O)Nc1ccc(S(N)(=O)=O)cc1)C(O)c1ccccc1 (stereo not drawn)	none
COc1ccc(/C=C/C(=O)Nc2cc(C)nn2-c2nc3ccccc3n2Cc2cccc([N+](=O)[O-])c2)cc1	Cruzain noTriton 7.9µM
CCCCn1c(=O)nc2n(-c3ccc(Br)cc3)c3ccccc3cc-2c1=O	none
COc1cccc(C(=O)Nc2ccc3nc(SCC(=O)N4CCc5ccccc54)sc3c2)c1	Cruzain noTriton 13µM
O=C(c1cccs1)N1CCCc2cc(NS(=O)(=O)c3ccc(Cl)cc3)ccc21	none
CCN1C(=O)/C(=C/C=C2/Sc3ccc4ccccc4c3N2CCO)SC1=S	none
COC(=O)c1ccc(Cn2c(=O)cc(C(F)(F)F)c3c(C)nn(C)c32)cc1	none
Cc1ccc(N=Cc2c(O)n(-c3cc(Cl)ccc3N3CCOCC3)c(=O)c3ccccc23)cc1C	Cruzain noTriton 6.3µM
COC(=O)c1ccc(-n2c(C)cc(-c3csc(NC(=O)c4ccc(S(=O)(=O)N(C)C)cc4)n3)c2C)cc1	Cruzain noTriton 4µM
CN1C(=O)/C(=C\c2cc(N=Nc3ccccc3)ccc2O)SC1=S	Cruzain noTriton 25µM
COc1ccc(NC(=O)Cn2cc(S(=O)(=O)c3ccc(C)cc3)c(=O)c3ccccc32)cc1OC	Cruzain noTriton inconclusive
Cc1cnc(CNc2nc(-c3cccc(NS(C)(=O)=O)c3)nc3ccccc23)cn1	none
COc1ccc(NC(=O)C2=CC(c3ccc4c(c3)OCO4)=NS(=O)(=O)N2C)cc1	Cruzain noTriton inconclusive
O=[N+]([O-])c1cc2c(c(CSc3nnc(Nc4ccccc4)s3)c1)OCOC2	Cruzain noTriton inconclusive
Cc1cccc2c1[nH]c1nc(N/N=C\c3ccco3)nnc12	none
COc1cccc(C(=O)Nc2ccc(-n3nncc3-c3ccccc3)cc2)c1OC	none
Cc1ccc(-c2nn(-c3cc(Cl)ccc3[N+](=O)[O-])c(=O)c3ccccc23)cc1C	Cruzain noTriton 12.6µM
O=C(c1ccc(COc2ccc(F)cc2)o1)n1cccn1	Cruzain inh Det 16µM, Cruzain noTriton 13µM
CC(C)Nc1ccc(-c2nc(-c3ccco3)no2)cc1[N+](=O)[O-]	none
CCOC(=O)c1c(C)n(Cc2ccco2)c2c1cc(O)c1ccccc12	Cruzain noTriton 25µM
O=C(Cc1ccc(F)cc1)NC1CC(=O)N(c2ccccc2)C1 (stereo not drawn)	none
COC(=O)CCC(=O)NC(=S)Nc1sc(C)c(C)c1C(N)=O	Cruzain noTriton inconclusive
Cc1cc(C=C2C(=O)c3ccccc3C2=O)c(C)n1-c1ccccc1	Cruzain noTriton inconclusive
CCOC(=O)C1CCN(c2ncnc3c2oc2ccccc23)CC1	none
Nc1ccc2nc(-c3ccc(O)cc3)sc2c1	Cruzain noTriton inconclusive
COC/C=C/C1=CC2=CC(=O)C(C)(OC(=O)CCc3ccccc3)C(=O)C2=CO1 (stereo not drawn)	none
COc1ccc(C(=O)c2sc3nc(-c4ccccc4)ccc3c2N)cc1	Cruzain noTriton inconclusive
CC(=O)N1CCC2(CC1)CCN(c1ccc(-c3ccccc3)cc1)CC2	Cruzain noTriton inconclusive
CCN(CC)CCNC(=O)Nc1ccc2c(c1)N(Cc1ccccc1)C(=O)c1ccccc1S2	none
CCOC(=O)c1cc(-c2ccccc2)n(-c2cccc(C(=O)Nc3ccc(F)c(F)c3)c2)c1C	Cruzain noTriton 20µM
COC(=O)c1c(NC(=O)c2c(-c3ccccc3Cl)noc2C)sc2c1CCC2	Cruzain noTriton 12.6µM
Cc1ccc(C)c(N2CCN(C(=O)c3cnc4c(-c5ccccc5)c(C)nn4c3C)CC2)c1	Cruzain noTriton inconclusive
O=C(Nc1ccc(N2CCCC2)cc1)c1cccc(-c2cc3ccccc3oc2=O)c1	Cruzain noTriton 4µM
CC(C)c1nc2ccc(C(=O)NC(C)c3ccccc3)cc2o1 (stereo not drawn)	none
CCC(C(=O)Nc1cccc(Cl)c1C)n1nc(C)c2sc3ccccc3c2c1=O (stereo not drawn)	none
CC(=O)N[C@@H](CSC(=O)[C@]1([C@@H](O)C(C)C)NC(=O)[C@H](C)[C@@H]1O)C(=O)O	none
COC(=O)C1=C(C)OC(N)=C(C#N)C1c1c(C)nn(-c2ccccc2)c1Cl (stereo not drawn)	none
C/C(CCN1CCc2nc(-c3ccccc3)c(-c3ccccc3)cc2C1)=N\O[C@@H](C)c1cc(-c2c(C)cc(C)cc2C)no1	Cruzain noTriton 20µM
Cc1cc(NC(=O)COC(=O)C(Cc2ccccc2)NC(=O)c2ccco2)no1 (stereo not drawn)	Cruzain inh Det 28µM, Cruzain noTriton 25µM
Cc1cccc(NC(=O)c2ccc(F)c(S(=O)(=O)N3CCN(c4ccc(F)cc4)CC3)c2)c1	Cruzain noTriton inconclusive
CCCCc1oc2ccccc2c1C(=O)c1cc(I)c(OCCN(CC)CC)c(I)c1	Cruzain inh Det 13µM! (no result: Cruzain noTriton)
COc1ccc(CNC(=O)CCc2nnc3n(CC(C)C)c(=O)c4ccccc4n23)cc1	none
CCCCCCC(=O)Nc1nc(C)c(-c2csc(Nc3ccc(Cl)cc3)n2)s1	Cruzain noTriton inconclusive
CCN(CC)S(=O)(=O)c1ccc2c(c1)N(CC(=O)NCCCN1CCN(c3ccc(OC)cc3)CC1)C(=O)CO2	none
COc1cccc(-c2ccc3c(N)c(C(=O)c4ccc(Cl)cc4)sc3n2)c1	Cruzain noTriton 7.94µM
COc1cc(NC(=O)N2CCC3(CC2)Nc2cc(F)ccc2-n2cccc23)cc(OC)c1OC	Cruzain noTriton inconclusive
O=C(OCC1OC(n2ccc(=O)[nH]c2=O)C(O)C1OC(=O)c1ccccc1)c1ccccc1 (stereo not drawn)	none
COc1ccc(Cl)cc1NC(=O)CSc1ncnc2c1oc1ccccc12	Cruzain noTriton 16µM
Cc1cc(C)cc(Nc2sc(C(=O)c3ccccc3)c(N)c2S(=O)(=O)c2ccccc2)c1	Cruzain noTriton 10µM
Cc1cccc(NC(=O)c2ccc(N3CCCCC3)c([N+](=O)[O-])c2)n1	none
Cc1ccc(-c2ccc(C(=O)NCc3ccc(Cl)cc3)o2)c2ccccc12	Cruzain inh Det inconclusive, Cruzain noTriton 25µM

Source: PubChem
